From ChEMBL document CHEMBL4513216, “Probing the Open Global Health Chemical Diversity Library for Multistage-Active Starting Points for Next-Generation Antimalarials” (ACS Infect Dis, 2020) come the findings set out here.

Structures are written as SMILES. The whole screen tested about 68,000 compounds, of which about 2,700 (4%) showed an effect of 50% or more. This excerpt belongs to a sample that is enriched for strong results.

The test system of the experiment is Plasmodium berghei. As to the kind of experiment: Screen against P. berghei liver stage (PbLuc), transformed with Luciferase, at 2uM. Particulars: tested at 2 uM. Type of experiment: functional, HepG2.
As for `CCN(C)C1CCCc2nc(C)sc21` (configuration not stated), the INHIBITION came out at 9.52%.

With `Cc1cccc(CN2CC[C@@H]3[C@@H]2CCN3C(=O)c2ccno2)n1`, the INHIBITION was 51.94%.

Consider `COc1ccccc1CNC1(CCO)CCOCC1`, for which the INHIBITION is on record as 13.12%.

With `O=C(NC1CCCN(c2ccccc2Cl)C1)c1nc(=O)[nH][nH]1` (configuration not stated), the INHIBITION was determined as 8.05%.

`c1ccc(CN2CCC(CNc3ncnc4c3CCNCC4)CC2)cc1`: the INHIBITION was found to be 70.58%.

In the case of `Cc1ccc(CN2CCc3[nH]nc(C(=O)N4CCNC(=O)C4)c3C2)s1`, the INHIBITION amounted to 57.85%.

In the case of `CN(C(=O)CCC(F)(F)F)c1cccc2ncccc12`, the INHIBITION is 59.67%.

Turning to `Cc1cc(C)n2ncc(CN3CCC(Cn4cc(CO)nn4)CC3)c2n1`, the INHIBITION is listed as 64.9%.

In the case of `Cc1c(C(=O)NC(C)C)nnn1-c1cccc(C(F)(F)F)c1`, the INHIBITION is recorded as -8.75%.

For `COc1cccc([C@H]2CN(C(=O)c3ccccc3)[C@@H]3CCCN[C@H]23)c1`, the INHIBITION is given as 34.48%.

For the compound `CCCC(=O)N(C)c1cccc2ncccc12`, the INHIBITION is 28.14%.

For `CC(C)CN1C(=O)CC[C@H]2CN(Cc3ncc[nH]3)CC[C@H]21`, the INHIBITION is 20.74%.

As to `FC(F)(F)C1CCc2nnc(CNCc3ccsc3)n2C1` (configuration not stated), the INHIBITION was -14.84%.

`Cc1cc(C(F)(F)F)nc(CNC(=O)CCC2CCCN(C)C2)n1` (configuration not stated): the INHIBITION was -28.09%.

Take `c1cnn(CC2CN(Cc3ccc(-n4ccnc4)cc3)CCO2)c1` (configuration not stated): the INHIBITION was 53.03%.

For the compound `O=C(COc1cccc(Cl)c1)N1CCOCC(O)(CN2CCCC2)C1` (configuration not stated), the INHIBITION was 52.1%.

As to `CCCc1ccc(C(=O)N2CCn3c(nnc3C(C)C)C2)cc1`, the INHIBITION was 15.08%.

In the case of `O=C(c1ccc2c(c1)COC2)N1CCCC(n2cncn2)C1` (configuration not stated), the INHIBITION is -45.72%.

In the case of `O=C(c1ccc(S(=O)(=O)NCCc2ccccn2)cc1)N1CCCC1`, the INHIBITION is on record as 29.41%.

Turning to `CCn1c(CN2CCCC2)nnc1C1CCN(Cc2cccnc2)CC1`, the INHIBITION amounted to -35.07%.

Turning to `Cc1ccc(CNC(=O)Nc2nccs2)cn1`, the INHIBITION is -11.83%.

Take `Cc1n[nH]c(C)c1CC(=O)NCCc1ccccc1`: the INHIBITION is 25.21%.

As to `CN(C(=O)Cc1ccc(NC(=O)NC2CCC2)cc1)c1ccccc1`, the INHIBITION was 43.21%.

Consider `Cc1cccc(C)c1OC1CN(C(=O)C2CCN(C(=O)N(C)C)CC2)C1`, for which the INHIBITION came out at 24.23%.

For the compound `Cc1cnc(CN(C)C2CCN(Cc3ccc(Cl)s3)C2)o1` (configuration not stated), the INHIBITION is -39.39%.

Take `CCOC(=O)Cn1c(=O)nc(N)c2c(-c3ccc(OC)cc3)csc21`: the INHIBITION was determined as 69.62%.

For the compound `CCOCC1CCN(C(=O)C(c2cccc(F)c2)N(C)C)CC1` (configuration not stated), the INHIBITION is reported as -15.23%.

With `COc1cccc(CC2(CO)CCCN(c3nccs3)C2)c1` (configuration not stated), the INHIBITION was determined as 14.21%.

For the compound `CC(C)(C)CC(=O)NCCn1nc(C2CCNC2)c2cccnc21` (configuration not stated), the INHIBITION was 21.13%.

Consider `COCCN(Cc1ccc(C)o1)C(=O)Nc1nnc2ccccn12`, for which the INHIBITION is on record as 33.9%.

Take `COCCCN1CC2(CCC1=O)CCN(Cc1cc(C)no1)CC2`: the INHIBITION turned out to be -7.23%.

On to `CC(C)C(NC(=O)Cn1ccc(=O)n(C)c1=O)c1ccc(F)cc1` (configuration not stated), for which the INHIBITION came out at -56.99%.

Regarding `CCC(C)N(Cc1ccsc1)C(=O)c1ccc2[nH]nnc2c1` (configuration not stated), the INHIBITION is 38.24%.

For `Cc1cc(-c2nccn2CCN2CCCCC2CO)oc1C` (configuration not stated), the INHIBITION is listed as 47.04%.

As for `CSC1(CNc2ccc(Br)cn2)CCOCC1`, the INHIBITION is recorded as 30.06%.

For `Cc1nn(C)cc1C(=O)N1CCC(CSc2ccccc2)C1` (configuration not stated), the INHIBITION is given as 3.22%.

Consider `Cc1ncn(-c2cc(N3CCN(S(C)(=O)=O)CC3)ncn2)c1C`, for which the INHIBITION stood at 43.28%.

`O=C(N[C@@H]1CN(Cc2ccc3[nH]ccc3c2)C[C@H]1O)c1cscn1`: the INHIBITION was -0.83%.

`CCc1cnc(CN(C(C)=O)C2CCN(CCc3ccccn3)C2)o1` (configuration not stated): the INHIBITION is 35.65%.

`COc1cccc2ccc(CN3CCN(c4ncccn4)CC3)nc12`: the INHIBITION is reported as 38.8%.

On to `COc1cccc(-c2noc3c2CN(c2ncnc4c2CCC4)CC3)c1`, for which the INHIBITION turned out to be 62.51%.

`Fc1ccc(CN2CCC3(CC2)CC(c2cccnc2)CO3)cc1` (configuration not stated): the INHIBITION was -14.21%.

Take `COc1cc(OC)cc(C(=O)N(C)Cc2nnc3ccccn23)c1`: the INHIBITION came out at 34.39%.

`Cc1cc(NC(=O)CN2CCCC2c2noc(C(C)C)n2)no1` (configuration not stated): the INHIBITION is 21.12%.

For the compound `CCC(C)N(Cc1ccncc1)C(=O)CCSC` (configuration not stated), the INHIBITION is reported as -20.95%.

Take `CCOC(=O)CNC(=O)Cn1c(-c2ccoc2)nc(C)c1C`: the INHIBITION came out at -19.53%.

With `Cc1nc(CNCc2c(C)nn(C)c2N2CCOCC2)cs1`, the INHIBITION was found to be -14.3%.

Regarding `CC(C)=CCN1CCN(S(=O)(=O)c2cn(C)cn2)[C@H]2CS(=O)(=O)C[C@H]21`, the INHIBITION is listed as 50.98%.

Take `CC(NCC1CCN(CCO)CC1)c1ccc(C(F)(F)F)cc1` (configuration not stated): the INHIBITION is 55.39%.

Take `CN1C(=O)C2(CCN(CCO)C2)c2ccccc21` (configuration not stated): the INHIBITION came to 59.33%.

With `COCCN1CCO[C@H]2CCN(C(=O)c3cccs3)CC[C@@H]21`, the INHIBITION is 34.19%.

With `CC(=O)N1CCN(C(=O)CCc2cc(Br)cs2)CC1`, the INHIBITION turned out to be 26.74%.
